An excerpt weighted towards active compounds, which were near 1.6% of everything screened.
PREPL inh = inhibitors of human prolyl oligopeptidase-like enzyme PREPL; Q4J6C6; recombinant PREPL, fluorescence polarization activity-based probe; inhibition, % at 5.96 µM; actives 0.68% (n = 320,000); in the data active = inhibition above about 43%
GASC-1 inh = blocks human GASC-1 demethylase activity | Q9H3R0 | GST-JMJD2C(1-420) H3K9me3 demethylation, DELFIA europium | inhibition, % at 2.35 µM | actives 0.069% (n = 330,000);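 active = more than half of a compound's replicate wells show inhibition beyond 50%, single wells judged on their own value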;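 also: signal counts dimethyl H3K9 product captured on neutravidin plate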
VLA-4 inh = inhibition in a human VLA-4 binding assay; actives 0.2% (n = 330,000); P13612; VLA-4 expressing cells, ligand binding flow cytometry; inhibition, % (about 7 µM as worked out from the volumes in the protocol); in the data active = inhibition above about 50%
GRK2 aptamer HTS = human GRK2 inhibition via aptamer displacement. P25098. bead flow cytometry, FAM-aptamer displacement from GRK2. inhibition of aptamer binding, % at 10 µM. actives 0.59% (n = 330,000). AID 488847;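 active = inhibition of aptamer binding above 40%, roughly 3 SD of noise, on plates passing a quality check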;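 also: median bead fluorescence of bound FAM aptamer so fluorescent compounds give negative values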
DSG3 Ab inh = human desmoglein-3 autoantibody binding inhibition; AID 588358; actives 0.48% (n = 310,000); DSG3-coupled beads, scFv-anti-DSG3-GFP binding, flow cytometry; active compounds read low; P32926; binding (percent of control), % at 10 µM;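 active = binding more than 3 SD below its plate's average and above zero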;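 also: hits lower antibody fragment binding to DSG3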
Target sequence (P32926 whole entry, looked up, the tested form may be a part): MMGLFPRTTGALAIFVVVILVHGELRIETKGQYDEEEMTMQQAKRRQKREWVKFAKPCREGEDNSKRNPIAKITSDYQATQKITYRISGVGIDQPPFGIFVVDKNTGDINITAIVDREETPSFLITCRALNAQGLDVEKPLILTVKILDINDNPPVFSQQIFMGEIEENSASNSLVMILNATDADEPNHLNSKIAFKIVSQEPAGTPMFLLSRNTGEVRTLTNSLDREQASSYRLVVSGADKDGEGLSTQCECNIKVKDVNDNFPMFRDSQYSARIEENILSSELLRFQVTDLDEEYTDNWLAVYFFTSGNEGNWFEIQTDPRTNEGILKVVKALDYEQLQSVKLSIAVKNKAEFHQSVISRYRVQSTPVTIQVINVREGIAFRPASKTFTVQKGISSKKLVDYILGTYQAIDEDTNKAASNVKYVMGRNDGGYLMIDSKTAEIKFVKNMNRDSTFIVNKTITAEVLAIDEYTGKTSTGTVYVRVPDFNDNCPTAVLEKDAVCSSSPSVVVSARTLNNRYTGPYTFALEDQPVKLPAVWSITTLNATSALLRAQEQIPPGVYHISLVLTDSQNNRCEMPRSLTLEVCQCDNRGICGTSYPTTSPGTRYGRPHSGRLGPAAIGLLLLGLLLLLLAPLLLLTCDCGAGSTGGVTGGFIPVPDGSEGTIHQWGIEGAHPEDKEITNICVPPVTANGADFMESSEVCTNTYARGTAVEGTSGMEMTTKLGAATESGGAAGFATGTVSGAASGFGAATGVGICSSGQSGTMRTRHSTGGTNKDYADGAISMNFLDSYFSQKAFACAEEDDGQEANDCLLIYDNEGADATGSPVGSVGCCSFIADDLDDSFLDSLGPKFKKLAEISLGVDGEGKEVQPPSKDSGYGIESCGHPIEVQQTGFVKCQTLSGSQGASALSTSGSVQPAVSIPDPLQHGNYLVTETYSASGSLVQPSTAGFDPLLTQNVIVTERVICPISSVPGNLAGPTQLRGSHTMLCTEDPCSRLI
VLA-4 allo CP = human VLA-4 allosteric modulation in cherry picked compounds | AID 2813 | shares compounds with VLA-4 inh | actives 2% (n = 1,300) | U937 cells, HUTS-21 LIBS mAb binding, flow cytometry; LDV ligand present at threefold Kd | inhibition, % at 6.7 µM; in the data active = inhibition above about 40%
Hits are given with their value; ! = not active in a repeat.

`O=C(Nc1ccc(C2=NCCN2)cc1)c1ccc(Cl)c(C(=O)Nc2ccc(C3=NCCN3)cc2)c1` gave PREPL inh inactive, GASC-1 inh inactive, VLA-4 inh inactive, GRK2 aptamer HTS inactive and VLA-4 allo CP inactive.
For COC(=O)[C@]1(Cc2ccccc2)N[C@H](CN(C)C(=O)Nc2ccc(F)cc2)[C@@H]2C(=O)N(Cc3ccccc3)C(=O)[C@@H]21 the results were PREPL inh inactive, GASC-1 inh inactive, VLA-4 inh inactive, GRK2 aptamer HTS inactive, DSG3 Ab inh inactive and VLA-4 allo CP inactive.
Screening COc1ccccc1OC(=O)CCN1c2ccccc2Sc2ccccc21 returned PREPL inh inactive, GASC-1 inh inactive, VLA-4 inh inactive, GRK2 aptamer HTS inactive and DSG3 Ab inh inactive.
O=C(c1ccc(CN2CCc3ccccc3C2)cc1)N1CCc2ccccc2C1 was read as PREPL inh inactive, GASC-1 inh inactive, VLA-4 inh inactive, GRK2 aptamer HTS inactive and DSG3 Ab inh inactive.
`CC(C)(C)NC(=O)N1c2ccccc2Sc2ccccc21` gave PREPL inh inactive, GASC-1 inh inactive, VLA-4 inh 54, DSG3 Ab inh inconclusive and VLA-4 allo CP inactive.
Screening CNC(=S)N(CCN(C)C)Cc1cc2cc3c(cc2[nH]c1=O)OCO3 returned PREPL inh inactive, GASC-1 inh inactive, VLA-4 inh inactive, GRK2 aptamer HTS inactive and DSG3 Ab inh inactive.
COc1ccc(C)cc1S(=O)(=O)Nc1cccc(C)c1 was read as PREPL inh inactive, GASC-1 inh inactive, VLA-4 inh inactive, GRK2 aptamer HTS inactive, DSG3 Ab inh inactive and VLA-4 allo CP inactive.
CC(=O)N1CCN(c2ccc(NCc3cccs3)cc2)CC1 was read as PREPL inh inactive, GASC-1 inh inactive, VLA-4 inh inactive, GRK2 aptamer HTS inactive and DSG3 Ab inh inactive.
Screening COc1cc(/C=C/C(=O)OCC(=O)Nc2c(C)n(C)n(-c3ccccc3)c2=O)ccc1O returned PREPL inh inactive, GASC-1 inh inactive, VLA-4 inh inactive, GRK2 aptamer HTS inactive and DSG3 Ab inh inactive.
Screening O=[N+]([O-])c1ccccc1/C=C/C=N/Nc1nc(N2CCCCC2)nc(N2CCCCC2)n1 returned PREPL inh inactive, GASC-1 inh inactive, VLA-4 inh inactive, GRK2 aptamer HTS inactive and DSG3 Ab inh inactive.
Screening CC(=O)c1ccc(NS(=O)(=O)c2ccc(N)cc2)cc1 returned PREPL inh inactive, GASC-1 inh inactive, VLA-4 inh inactive, GRK2 aptamer HTS inactive, DSG3 Ab inh inactive and VLA-4 allo CP inactive.
Screening CNC(=O)CSc1nc2c([nH]c3ccccc32)c(=O)n1CCOC returned PREPL inh inactive, GASC-1 inh inactive, VLA-4 inh 58, GRK2 aptamer HTS inactive, DSG3 Ab inh inactive and VLA-4 allo CP inactive.
For CCN(CC)CCNC(=O)COc1ccc(OC)cc1 the results were PREPL inh inactive, GASC-1 inh inactive, VLA-4 inh 57.1!, GRK2 aptamer HTS inactive, DSG3 Ab inh inactive and VLA-4 allo CP inactive.
C=C1C(O)[C@@H]2O[C@]3(CC[C@H](/C=C/C(C)[C@@H]4CC(C)=CC5(O[C@H](C[C@@](C)(O)CO)CCC5O)O4)O3)CC[C@H]2O[C@@H]1C(O)CC(C)[C@H]1OC2(CCCCO2)CCC1C (stereo partly drawn) was read as PREPL inh inactive, VLA-4 inh 53.9, GRK2 aptamer HTS inactive and VLA-4 allo CP 52.0.
Screening CCCC(=O)Nc1ccc(C(=O)Nc2nc(CC(=O)OCC)cs2)cc1 returned PREPL inh inactive, GASC-1 inh inactive, VLA-4 inh 56, GRK2 aptamer HTS inactive, DSG3 Ab inh inactive and VLA-4 allo CP inactive.
`CCC(C)NC(=O)[C@@H]1CCCN1C(=O)C1CCN(S(=O)(=O)c2ccc(C)cc2)CC1` (stereo partly drawn) gave PREPL inh inactive, GASC-1 inh inactive, VLA-4 inh 53, GRK2 aptamer HTS inactive, DSG3 Ab inh inactive and VLA-4 allo CP inactive.
For Nc1ccc(NS(=O)(=O)c2ccccc2)cc1 the results were PREPL inh inactive, GASC-1 inh inactive, VLA-4 inh inactive, GRK2 aptamer HTS inactive, DSG3 Ab inh inactive and VLA-4 allo CP inactive.
`O=S(=O)(NCc1ccc(Cl)cc1)c1ccc(Cl)nc1` gave PREPL inh inactive, GASC-1 inh inactive, VLA-4 inh inactive, GRK2 aptamer HTS inactive and DSG3 Ab inh inactive.
For CC(C)Cn1c(N)c(C(=O)COC(=O)c2cc(C(F)(F)F)nc3c(C(F)(F)F)cccc23)c(=O)n(C)c1=O the results were PREPL inh inactive, GASC-1 inh inactive, VLA-4 inh inactive and GRK2 aptamer HTS inactive.
`CCS(=O)(=O)c1ccc2c(c1)N(S(C)(=O)=O)CC(C(=O)NC1CC1)O2` (stereo not drawn) gave PREPL inh inactive, GASC-1 inh inactive, VLA-4 inh inactive, GRK2 aptamer HTS inactive and DSG3 Ab inh inactive.
For O=C(COC(=O)c1ccccc1C(=O)c1ccc(Cl)c([N+](=O)[O-])c1)NC1CCCCCC1 the results were PREPL inh inactive, GASC-1 inh inactive, VLA-4 inh 62.0, GRK2 aptamer HTS inactive, DSG3 Ab inh inactive and VLA-4 allo CP inactive.
Screening CCN1CCCCC(=N/O)/C(=N/O)CCCC1 returned PREPL inh inactive, GASC-1 inh inactive, VLA-4 inh inactive, GRK2 aptamer HTS inactive and DSG3 Ab inh inactive.
For O=C(CS(=O)CC(=O)N(c1ccccc1)C(C(=O)NC1CCCC1)c1cccs1)Nc1ccc(F)cc1 (stereo not drawn) the results were PREPL inh inactive, GASC-1 inh inactive, VLA-4 inh inactive, GRK2 aptamer HTS inactive and DSG3 Ab inh inactive.
For O=C(Nc1ccccn1)C1CCN(C(=O)c2ccc(F)cc2)CC1 the results were PREPL inh inactive, GASC-1 inh inactive, VLA-4 inh inactive, GRK2 aptamer HTS inactive, DSG3 Ab inh inactive and VLA-4 allo CP inactive.
CCOc1ccccc1CNS(=O)(=O)c1ccc2c(c1)C(C)(C)C(=O)N2C was read as PREPL inh inactive, GASC-1 inh inactive, VLA-4 inh inactive and GRK2 aptamer HTS inactive.
Screening CCCCOc1ncnc2c1[nH]c1ccc(C)cc12 returned PREPL inh inactive, GASC-1 inh inactive, VLA-4 inh inactive, GRK2 aptamer HTS inactive and VLA-4 allo CP inactive.
For CCN(C[C@H]1N[C@@](CC)(C(=O)OC)[C@H]2C(=O)N(Cc3ccccc3)C(=O)[C@@H]12)C(=O)COC the results were PREPL inh inactive, VLA-4 inh inactive, GRK2 aptamer HTS inactive and DSG3 Ab inh inactive.
Cc1ccccc1NS(=O)(=O)c1ccc(Cl)cc1 was read as PREPL inh inactive, GASC-1 inh inactive, VLA-4 inh inactive, GRK2 aptamer HTS inactive, DSG3 Ab inh inactive and VLA-4 allo CP inactive.
COc1ccccc1-n1cnnc1SCC(=O)N1CCN(S(=O)(=O)c2ccccc2)CC1 was read as PREPL inh inactive, GASC-1 inh inactive, VLA-4 inh inactive and GRK2 aptamer HTS inactive.
Screening COc1ccc(-c2sc3cc4c(cc3c2-c2ccc(OCCN3CCOCC3)cc2)OCO4)cc1 returned PREPL inh inactive, GASC-1 inh inactive, VLA-4 inh inactive, GRK2 aptamer HTS inactive, DSG3 Ab inh inactive and VLA-4 allo CP inactive.
`O=C(O)Cc1ccc(NS(=O)(=O)c2ccccc2Cl)cc1` gave PREPL inh inactive, GASC-1 inh inactive, VLA-4 inh inactive, GRK2 aptamer HTS inactive, DSG3 Ab inh inactive and VLA-4 allo CP inactive.
